Measurements taken from PubChem BioAssay.

Key:
Test in all cases: modulators of BK channel variants, profiling panel, selectivity assay, cell-based, U2OS BacMam, thallium flux, beta subunits (AID 1259406);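 active means thallium flux through the channel raised or lowered by more than 3 SD from vehicle-only wells, actives on both sides; inactive means the rest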;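 further: initial slope of Thallos dye fluorescence rise after thallium is added; log ratio against the mean of 0.3% DMSO vehicle wells on the same plate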
F380Y = details: at 30 µM
F380Y/beta1 = details: at 30 µM
F380Y/beta2Delta = details: at 30 µM
F380Y/beta4 = details: at 30 µM
[1] = target: Calcium-activated potassium channel subunit alpha-1 (Homo sapiens) + Leucine-rich repeat-containing protein 26 (Homo sapiens) (UniProt Q12791+Q2I0M4); details: F380Y/Slo1WT/gamma1, at 30 µM
Chain of Calcium-activated potassium channel subunit alpha-1 (Homo sapiens) + Leucine-rich repeat-containing protein 26 (Homo sapiens) (Q2I0M4 whole entry, looked up, one chain of several): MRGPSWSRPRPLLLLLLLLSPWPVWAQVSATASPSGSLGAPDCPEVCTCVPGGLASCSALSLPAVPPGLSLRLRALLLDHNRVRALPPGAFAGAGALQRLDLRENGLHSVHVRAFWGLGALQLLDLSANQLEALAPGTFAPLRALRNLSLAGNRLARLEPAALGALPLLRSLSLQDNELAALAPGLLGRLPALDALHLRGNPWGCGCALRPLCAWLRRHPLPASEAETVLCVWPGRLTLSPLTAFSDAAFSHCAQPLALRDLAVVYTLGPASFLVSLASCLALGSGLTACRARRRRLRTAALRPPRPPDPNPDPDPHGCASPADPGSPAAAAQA

R275C = details: at 30 µM
R275C/beta1 = details: at 30 µM
R275C/beta2Delta = details: at 30 µM
R275C/beta4 = details: at 30 µM
R275C/Slo1WT/beta2 = details: at 30 µM

Measured: log fold change Tl+ flux

Cc1cc(C)c2cc(C(=O)Nc3ccccc3SCc3cccc(Cl)c3F)[nH]c2c1
inactive: F380Y 0.0408 | F380Y/beta1 0.0143 | F380Y/beta2Delta 0.00341 | F380Y/beta4 -0.00891 | [1] -0.00142 | R275C 0.000963 | R275C/beta1 0.041 | R275C/beta2Delta 0.02 | R275C/beta4 0.00151 | R275C/Slo1WT/beta2 0.025

FC(F)(F)c1cc(C=Cc2noc(-c3ccc(CN4CCCC4)cc3)n2)cc(C(F)(F)F)c1
inactive: F380Y -0.0963 | F380Y/beta1 0.0303 | F380Y/beta2Delta -0.0239 | F380Y/beta4 -0.0108 | [1] 0.0236 | R275C -0.0044 | R275C/beta1 0.00631 | R275C/beta2Delta -0.0502 | R275C/beta4 -0.00136 | R275C/Slo1WT/beta2 -0.00667

N#CC1=C(Nc2ccccc2Cl)SC(c2ccncc2)NC1=O (stereo not given)
inactive: F380Y -0.0226 | F380Y/beta1 0.0482 | F380Y/beta2Delta 0.0198 | F380Y/beta4 -0.00461 | [1] 0.0291 | R275C 0.0616 | R275C/beta1 0.0544 | R275C/beta2Delta 0.0222 | R275C/beta4 0.0286 | R275C/Slo1WT/beta2 0.0417

O=C(CCn1nc(-c2ccc(F)cc2)ccc1=O)NCc1ccccc1
inactive: F380Y 0.0369 | F380Y/beta1 0.0341 | F380Y/beta2Delta 0.06 | F380Y/beta4 -0.00672 | [1] 0.0366 | R275C 0.021 | R275C/beta1 0.0385 | R275C/beta2Delta 0.0213 | R275C/beta4 0.037 | R275C/Slo1WT/beta2 0.000143

O=C(CNc1cc(C(F)(F)F)cc(C(F)(F)F)c1)c1ccc(Cl)cc1
inactive: F380Y -0.0386 | F380Y/beta1 0.0507 | F380Y/beta2Delta -0.00515 | F380Y/beta4 -0.0229 | [1] -0.0851 | R275C 0.0058 | R275C/beta1 0.0119 | R275C/beta2Delta 0.000503 | R275C/beta4 0.0102 | R275C/Slo1WT/beta2 0.0351

CC(=O)C(=CN(C)C)Sc1ccc(Cl)cc1
inactive: F380Y 0.0299 | F380Y/beta1 -0.000152 | F380Y/beta2Delta 0.00502 | F380Y/beta4 0.000556 | [1] 0.0115 | R275C 0.0269 | R275C/beta1 0.0366 | R275C/beta2Delta 0.0244 | R275C/beta4 0.0484 | R275C/Slo1WT/beta2 -0.0118

CC(C)(C)c1cc(-c2nc(-c3ccc(C(F)(F)F)cc3)no2)n(Cc2ccccc2)n1
inactive: F380Y -0.0279 | F380Y/beta1 -0.0164 | F380Y/beta2Delta -0.0472 | F380Y/beta4 0.0114 | [1] -0.0649 | R275C 0.0485 | R275C/beta1 -0.0238 | R275C/beta2Delta -0.0138 | R275C/beta4 0.0105 | R275C/Slo1WT/beta2 0.0318

CCOC(=O)Cn1c(=O)ccc2c(C)cc(C)nc21
inactive: F380Y 0.0287 | F380Y/beta1 -0.0128 | F380Y/beta2Delta 0.0236 | F380Y/beta4 -0.0078 | [1] 0.0102 | R275C -0.00247 | R275C/beta1 -0.0331 | R275C/beta2Delta 0.00136 | R275C/beta4 0.00241 | R275C/Slo1WT/beta2 -0.00135

O=S(=O)(c1ccc(N2CCOCC2)nc1)N1CCN(c2c(Cl)cncc2Cl)CC1
inactive: F380Y 0.0448 | F380Y/beta1 -0.00781 | F380Y/beta2Delta 0.0236 | F380Y/beta4 -0.00865 | [1] -0.039 | R275C 0.00433 | R275C/beta1 0.0279 | R275C/beta2Delta 0.0194 | R275C/beta4 -0.0287 | R275C/Slo1WT/beta2 0.00545

COCc1cc(=O)[nH]c(SCC(=O)c2ccc(-c3ccccc3)cc2)n1
inactive: F380Y 0.0542 | F380Y/beta1 0.0105 | F380Y/beta2Delta 0.0138 | F380Y/beta4 -0.000638 | [1] 0.0335 | R275C 0.0131 | R275C/beta1 -0.0427 | R275C/beta2Delta 0.032 | R275C/beta4 0.0252 | R275C/Slo1WT/beta2 -0.000518

O=S(=O)(c1ccc(-c2cc(C(F)(F)F)on2)s1)N1CCc2c([nH]c3ccc(F)cc23)C1
inactive: F380Y 0.0233 | F380Y/beta1 0.0471 | F380Y/beta2Delta 0.0355 | F380Y/beta4 0.0473 | [1] 0.0308 | R275C 0.0283 | R275C/beta1 -0.0189 | R275C/beta2Delta 0.0168 | R275C/beta4 -0.00429 | R275C/Slo1WT/beta2 0.00527

COc1cc(C(F)(F)F)nc2ccc(C#CCOC(=O)Nc3cccc(Cl)c3)cc12
inactive: F380Y -0.0208 | F380Y/beta1 0.0282 | F380Y/beta2Delta -0.0312 | F380Y/beta4 0.0143 | [1] -0.0274 | R275C -0.0392 | R275C/beta1 -0.0781 | R275C/beta2Delta -0.0125 | R275C/beta4 -0.00958 | R275C/Slo1WT/beta2 0.0405
